In PubChem BioAssay (NCATS):
Results filed as inconclusive are left out. The source made the active and inactive calls. Calls follow the shape of the full dose curve.

biological target: Cytochrome P450 1A2 (Homo sapiens) (UniProt P05177); assay: p450-cyp1a2 (AID 410); details: recombinant CYP1A2, luciferin-ME demethylation, luminescence; series mostly up to 57 µM; activity change, negative = inhibition: at the top concentration;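 as to activity change, negative = inhibition: -100% = full effect of reference inhibitor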
Procedure, shortened: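 Luminescent readout of luciferin formed from Luciferin-ME by human CYP1A2; data normalized against complete inhibition by 57 uM furafylline. Enzyme 20nM, substrate 100uM at Km, 100mM KPO4 buffer, 60 min reaction at room temperature.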
Potency is read from the fitted curve at half-maximal effect.

Sequence of Cytochrome P450 1A2 (Homo sapiens) (P05177 whole entry, looked up): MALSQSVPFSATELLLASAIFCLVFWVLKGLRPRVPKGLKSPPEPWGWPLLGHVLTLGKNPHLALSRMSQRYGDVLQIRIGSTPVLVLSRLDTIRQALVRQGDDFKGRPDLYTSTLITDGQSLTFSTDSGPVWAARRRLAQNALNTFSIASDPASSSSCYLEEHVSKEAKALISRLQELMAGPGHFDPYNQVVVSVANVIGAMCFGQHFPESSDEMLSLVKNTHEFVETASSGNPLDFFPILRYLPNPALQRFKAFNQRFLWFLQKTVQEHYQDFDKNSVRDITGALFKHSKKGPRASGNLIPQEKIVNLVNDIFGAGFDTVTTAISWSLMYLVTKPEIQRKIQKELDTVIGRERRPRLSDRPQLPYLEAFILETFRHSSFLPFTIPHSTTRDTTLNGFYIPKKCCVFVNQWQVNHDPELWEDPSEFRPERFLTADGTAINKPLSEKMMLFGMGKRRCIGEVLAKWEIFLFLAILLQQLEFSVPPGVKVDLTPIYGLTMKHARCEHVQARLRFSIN

Activity change, negative = inhibition, inactive:
CCC/C=C(\CCC)C(NC(=O)c1ccc(C(F)(F)F)cc1)c1ccc(C(F)(F)F)cc1 (stereo not given) -16.4%
COC(=O)[C@@]1(Cc2ccc(OC)cc2)[C@@H]2C(=CC(=O)[C@H]2CC(=O)C(=O)N2CCCC2)CN1C(=O)c1ccccc1 -15.6%
COC(=O)[C@@]1(Cc2ccccc2)[C@H]2c3cc(C(=O)N(C)C)n(Cc4ccsc4Br)c3C[C@H]2CN1C(=O)c1ccccc1 -17.5%
C[C@@]1(C(NC(=O)Cc2ccccc2)c2ccc(-c3ccccc3)cc2)C[C@H]1C1CCCCC1 (stereo not given in full) 0.4%
COC(=O)[C@@]1(Cc2ccc(F)cc2)[C@H]2c3cc(C(=O)N4CCCC4)n(Cc4ccc(C)c(F)c4F)c3C[C@H]2CN1C(=O)c1ccccc1 -20.7%
Cc1cc(CNC(=O)[C@H]2C[C@@H]2[C@H](NP(=O)(c2ccccc2)c2ccccc2)c2ccccc2)nn1C -8.5%
COC(=O)c1ccc(C(NC(=O)c2ccco2)[C@]2(C)C[C@H]2C2CCCCC2)cc1 (stereo not given in full) -13.3%
CCC/C=C(\CCC)C(NP(=O)(c1ccccc1)c1ccccc1)c1ccc(C(F)(F)F)cc1 (stereo not given) -7.2%
CCCC[C@H]1C[C@@H]1[C@@H]1N(P(=O)(c2ccccc2)c2ccccc2)[C@](CO)(c2ccccc2)CC12CC2 -20.5%
CC[C@H]1C2=C3C(CC[C@H]4C(OCc5ccc(F)cc5C(F)(F)F)OC[C@](C)([C@@H]34)N(C(=O)OC(C)(C)C)C2)C(COC(C)=O)C1COC(C)=O (stereo not given in full) -20.1%
COC(=O)[C@@]1(Cc2ccc(F)cc2)[C@H]2c3cc(C(=O)N(C)C)n(Cc4ccc(C)c(F)c4F)c3C[C@H]2CN1C(=O)c1ccccc1 -11.3%
CCC/C=C(\CCC)C(NS(=O)(=O)CC12CCC(CC1=O)C2(C)C)c1ccc(C(=O)OC)cc1 (stereo not given) -13.8%
CC(C)(C)C(=O)NC(c1ccc(Cl)cc1)[C@]1(C)C[C@H]1C1CCCCC1 (stereo not given in full) -8.5%
CCCC[C@@H]1C[C@H]1C(NC(=O)Cc1ccccc1)c1ccc(-c2ccccc2)cc1 (stereo not given in full) -13%

Potency, active:
CCCC/C=C/C(NC(=O)c1cccs1)c1ccccc1 (stereo not given) 1.58 µM
CC(C)(C)[Si](C)(C)c1c2c(nc3ccc(OCc4ccccc4)cc13)-c1cccc(=O)n1C2 5.01 µM
CCC/C=C(\CCC)C(NC(=O)c1ccc(-c2ccccc2)cc1)c1ccc(C(=O)OC)cc1 (stereo not given) 0.631 µM
c1ccc(-c2c3ccccc3nc3[nH]c4ccccc4c23)cc1 0.501 µM
COC(=O)[C@@]1(Cc2ccccc2)[C@H]2c3cc(C(=O)N4CCCC4)n(Cc4c(CO)[nH]cc(C)c4=O)c3C[C@H]2CN1C(=O)c1ccccc1 5.01 µM
CCCC[C@@H]1C[C@H]1C(NC(=O)c1ccccc1)c1ccc(Cl)cc1 (stereo not given in full) 1 µM
COC(=O)c1ccc(C23CC2(C(NP(=O)(c2ccccc2)c2ccccc2)c2ccccc2)C3)cc1 (stereo not given) 15.8 µM
C#CCOC(=O)NC(/C=C/CCCC)c1ccccc1 (stereo not given) 15.8 µM
CCCC[C@@H]1C[C@H]1C(NC(=O)c1ccc(C(F)(F)F)cc1)c1ccc(C(=O)OC)cc1 (stereo not given in full) 15.8 µM
COCC1C2CC[C@H]3C(OCc4ccc(OC)cc4)OC[C@]4(C)[C@H]3C2=C(CN4C(=O)OC(C)(C)C)[C@H](C)C1COC (stereo not given in full) 15.8 µM
O=C(NCc1nc2ccccc2[nH]1)[C@H]1C[C@@H]1[C@H](NP(=O)(c1ccccc1)c1ccccc1)c1ccccc1 15.8 µM
COC(=O)[C@@]1(Cc2ccc(F)cc2)[C@H]2c3cc(C(=O)N4CCCC4)n(CCc4ccc(OC)c(Br)c4)c3C[C@H]2CN1C(=O)c1ccccc1 15.8 µM
CC(C)c1cccc2cc3c(nc12)-c1cccc(=O)n1C3 0.501 µM
CCCC[C@@H]1C[C@H]1C(NC(=O)c1cccs1)c1ccccc1C(F)(F)F (stereo not given in full) 6.31 µM
COc1ccc2nc3c(c([Si](C)(C)C(C)(C)C)c2c1)Cn1c-3cccc1=O 0.794 µM
CC(C)c1cccc2nc3c(c([Si](C)(C)C(C)(C)C)c12)Cn1c-3cccc1=O 25.1 µM
CCCC[C@@H]1C[C@H]1C(NC(=O)c1ccco1)c1ccc(-c2ccccc2)cc1 (stereo not given in full) 5.01 µM
COC(=O)[C@@]1(Cc2ccc(F)cc2)[C@H]2c3cc(C(=O)N4CCCC4)n(Cc4c(CO)[nH]cc(C)c4=O)c3C[C@H]2CN1C(=O)c1ccccc1 20 µM
CCC/C=C(\CCC)C(NC(=O)c1ccccc1)c1ccccc1 (stereo not given) 10 µM
CCCC[C@@H]1C[C@H]1C(NC(=O)c1ccccc1)c1ccc(-c2ccccc2)cc1 (stereo not given in full) 0.501 µM
CC[C@@]1(O)C(=O)COc2c1cc1n(c2=O)Cc2c-1nc1cccc(C(C)C)c1c2[Si](C)(C)C 7.94 µM
CCCCc1c2ccccc2nc2[nH]c3ccccc3c12 0.2 µM
COC(=O)[C@@]1(Cc2ccc(F)cc2)[C@H]2c3cc(C(=O)N(C)C)n(Cc4c(CO)[nH]cc(C)c4=O)c3C[C@H]2CN1C(=O)c1ccccc1 25.1 µM
CCc1cccc2nc3c(c([Si](C)(C)C)c12)Cn1c-3cccc1=O 2.51 µM
C[C@@H](C(=O)Nc1ccc2ccccc2c1)[C@H]1C[C@]1(C)[C@H](NC(=O)OCc1ccccc1)c1ccccc1 3.98 µM
C=C1C(=O)C=C2CN(C(=O)c3ccccc3)[C@@](Cc3ccc(F)cc3)(C(=O)OC)[C@@H]12 15.8 µM
